# Assay results taken from PubChem BioAssay.
# Unmarked numbers belong to inactive results. The rule behind the calls is not given here.
# Biological target: Pantothenate synthetase (Mycobacterium tuberculosis (strain ATCC 25618 / H37Rv)) (UniProt P9WIL5)
# Experiment: Coupled enzyme confirmation of inhibitors against recombinant Mtb PanC (AID 375);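 note: 0% = full reaction with vehicle and 100% = no enzyme background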
# Details: coupled enzyme assay; at 10 µM, active compounds read high
# Pantothenate synthetase (Mycobacterium tuberculosis (strain ATCC 25618 / H37Rv)), sequence (P9WIL5 whole entry, looked up): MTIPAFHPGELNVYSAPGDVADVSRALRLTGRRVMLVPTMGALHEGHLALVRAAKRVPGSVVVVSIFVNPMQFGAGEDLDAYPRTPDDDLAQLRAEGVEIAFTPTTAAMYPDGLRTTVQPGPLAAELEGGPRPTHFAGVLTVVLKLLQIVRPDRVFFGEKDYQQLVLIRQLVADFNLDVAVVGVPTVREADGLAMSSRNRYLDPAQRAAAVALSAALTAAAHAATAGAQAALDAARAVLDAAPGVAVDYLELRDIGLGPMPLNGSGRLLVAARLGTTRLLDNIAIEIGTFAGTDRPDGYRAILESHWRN
row,Structure (SMILES),inhibition [%]
1,CCc1cc2c(=O)c(-c3cscn3)coc2cc1O,0
2,CCOC(=O)N1CCC(NC(=O)CCc2c(C)nc3c(c(C)nn3C(C)(C)C)c2C)CC1,7
3,O=C(NC1CCCC1)C(c1ccco1)N(Cc1ccccc1)C(=O)c1csnn1 (stereo not given),0
4,O=C1CC(N2CCN(c3cccc(C(F)(F)F)c3)CC2)C(=O)N1c1ccccc1 (stereo not given),0
5,Cn1c(=O)[nH]c(=O)c2c1nc(N1CCc3ccccc3C1)n2CCSc1nc2ccccc2s1,4
